The list is not random: actives were taken first. Their share in the collection is about 2.9%.
MEKK2wt PB1 HTS: raises or lowers MEK5 binding to wildtype human MEKK2 PB1 domain. hit rate 1.1% among 290,000. bead flow cytometry, Alexa488-MEK5 binding to MEKK2 WT; actives lie on both sides. binding response (% of control), % at 10 µM. AID 1531; in the data active = binding response below about 67% or above about 130%
MEKK2mut PB1 HTS: signal of MEK5 binding to mutant human MEKK2 PB1 domain; AID 1530; percent response, % at 10 µM; hit rate 0.35% among 290,000; bead flow cytometry, Alexa488-MEK5 binding to MEKK2 mutant; in the data active = percent response above about 24%, passing the limit was not always enough
dFosB activator: activators of mouse delta FosB homodimer. purified delta FosB, TAMRA-CDK5 oligo fluorescence polarization; percent of positive-control signal above neutral wells. hit rate 0.99% among 340,000. activation, % at 25 µM. P13346;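 active = mean activation above about 17%, with every replicate also reaching it, limit read from the data, passing the limit was not always enough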
MEKK3 PB1 HTS: modulators (inhibitors or enhancers) of MEK5 binding to human MEKK3 PB1 domain; bead-based flow cytometry, Alexa488-MEK5 binding to MEKK3; actives lie on both sides; 0 = blocked by unlabeled MEK5, 100 = vehicle; hit rate 1.4% among 290,000; binding response (% of control), % at 10 µM;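 active = binding response more than 3 SD above or below the average of its plate-row segment, actives on both sides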;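 also: Alexa488 bead fluorescence after subtracting the streptavidin-only scavenger bead signal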
Target sequence (Q99759 whole entry, looked up, the tested form may be a part): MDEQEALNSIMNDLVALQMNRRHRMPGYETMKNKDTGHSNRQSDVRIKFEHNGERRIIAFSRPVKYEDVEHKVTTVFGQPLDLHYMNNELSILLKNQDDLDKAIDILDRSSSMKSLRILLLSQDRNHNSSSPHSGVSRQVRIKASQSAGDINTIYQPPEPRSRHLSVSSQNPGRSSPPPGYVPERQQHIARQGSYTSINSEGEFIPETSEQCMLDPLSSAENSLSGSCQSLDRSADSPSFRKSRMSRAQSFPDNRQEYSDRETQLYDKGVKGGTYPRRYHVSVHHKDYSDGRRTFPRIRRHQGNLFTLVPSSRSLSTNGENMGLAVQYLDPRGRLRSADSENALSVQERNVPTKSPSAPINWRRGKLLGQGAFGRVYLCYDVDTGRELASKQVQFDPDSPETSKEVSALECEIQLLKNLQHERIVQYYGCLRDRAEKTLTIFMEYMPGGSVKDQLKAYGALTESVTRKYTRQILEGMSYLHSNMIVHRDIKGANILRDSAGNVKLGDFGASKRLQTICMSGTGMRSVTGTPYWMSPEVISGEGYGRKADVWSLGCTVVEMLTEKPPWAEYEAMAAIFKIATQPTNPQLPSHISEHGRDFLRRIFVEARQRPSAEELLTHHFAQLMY
DNA FID counter: fluorescent intercalator displacement, NS3 helicase counter-screen; hit rate 0.17% among 290,000; inhibition, % at 7.9 µM; DNA fluorescent intercalator displacement, fluorescence; in the data active = inhibition above about 37%;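 also: higher means more ethidium bromide displaced from hairpin DNA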
MEKK2wt confirm: raises or lowers MEK5 binding to wildtype human MEKK2, retest. hit rate 2.4% among 5,900. binding response (% of control), % at 10 µM. shares compounds with MEKK3 PB1 HTS. bead flow cytometry, Alexa488-MEK5 binding to MEKK2 WT; actives lie on both sides. AID 1892; in the data active = binding response below about 16% or above about 210%; inactive = in between
MEKK2mut-MEK5: signal of MEK5 binding to mutant human MEKK2, retest. shares compounds with MEKK3 PB1 HTS. bead flow cytometry, Alexa488-MEK5 binding to MEKK2 mutant. percent response, % at 10 µM. hit rate 2% among 5,900; in the data active = percent response mostly above about 71%, no sharp cut-off; inactive = mostly below about 38%;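 also: higher means compound restores mutant binding toward wildtype level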
MEKK3 confirm: MEKK3-MEK5 PB1 inhibition, single concentration confirmation; shares compounds with MEKK3 PB1 HTS; bead flow cytometry, Alexa488-MEK5 binding to MEKK3; active compounds read low; binding response (% of control), % at 10 µM; hit rate 1.8% among 5,900;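 active = binding response below 72% of control, or above a set upper limit, though filed actives all read lower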;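 also: lower values mean stronger disruption of MEK5 binding to MEKK3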
Large screens that a line does not name were inactive (follow-up assays come after a bar, where shown); [ ] = another dose, or the depositor's remark.

CN(Cc1nc(C(c2ccccc2)c2ccccc2)no1)CC1COCCO1 (configuration not stated)	none
COc1ccc2cc3cc(C(=O)NC(C)C)oc3nc2c1	MEKK3 PB1 HTS 124.0 | MEKK2wt confirm inactive | MEKK2mut-MEK5 inactive | MEKK3 confirm inactive
CN1CCN(CCCNC(=O)c2ccc(/C=C3/Sc4ccccc4N(Cc4cccc(Cl)c4)C3=O)cc2)CC1	MEKK2wt PB1 HTS 224, MEKK2mut PB1 HTS 65 | MEKK2wt confirm 209 | MEKK2mut-MEK5 73 | MEKK3 confirm inactive
Cc1ccc(Sc2nc(C)cc(C)c2S(C)(=O)=O)cc1	MEKK3 PB1 HTS 82[inhibitor] | MEKK2wt confirm inactive | MEKK2mut-MEK5 inactive | MEKK3 confirm inactive
COc1ccc(C[C@H]2CN3C(=NC[C@@H]3Cc3ccc(O)cc3)N2C[C@H](C)NC(=O)CCC2CCCCC2)cc1	MEKK2wt PB1 HTS 141 (no result: DNA FID counter) | MEKK2wt confirm inactive | MEKK2mut-MEK5 inactive | MEKK3 confirm inactive
O=C(O)c1cc(-c2ccccc2)n(-c2ccccc2)n1	none
O=C1CCC(C(=O)NCc2ccccc2)N1 (configuration not stated)	none
CN(C)CCCN(C(=O)c1ccc(S(=O)(=O)N(C)C2CCCCC2)cc1)c1nc2ccc(F)cc2s1	MEKK2wt PB1 HTS 163, MEKK2mut PB1 HTS 28 | MEKK2wt confirm inactive | MEKK2mut-MEK5 inactive | MEKK3 confirm inactive
O=C(CCS(=O)(=O)c1cccs1)N1CCN(c2ccc(F)cc2)CC1	MEKK3 PB1 HTS 122 | MEKK2wt confirm inactive | MEKK2mut-MEK5 inactive | MEKK3 confirm 71
C=CCN(Cc1nc(-c2ccccc2)no1)C(=O)c1ccc2c(c1)OCO2	none
COc1cc(NC(=O)Cc2ccccc2)ccc1NC(=O)c1ccccc1	none
CC(=O)Nc1ccc(S(=O)(=O)NCC(=O)OC(C)c2ccccc2Cl)cc1 (configuration not stated)	none
CC(C)Cc1ccc(CN2CCCC(NC(=O)CCN3CCCCC3=O)C2)cc1 (configuration not stated)	none
O=S1(=O)CC(O)C(NCc2cccnc2)C1 (configuration not stated)	MEKK3 PB1 HTS 82.0[inhibitor] | MEKK2wt confirm inactive | MEKK2mut-MEK5 inactive | MEKK3 confirm inactive
CCN1CCN(c2nc(-c3ccccc3)nc3ccccc23)CC1	MEKK3 PB1 HTS 142 | MEKK2wt confirm inactive | MEKK2mut-MEK5 inactive | MEKK3 confirm inactive
Cc1ccc(NC(=O)c2cc3c(s2)CCCC3)cc1S(=O)(=O)Nc1ccccc1Cl	MEKK3 PB1 HTS 133 | MEKK2wt confirm inactive | MEKK2mut-MEK5 inactive | MEKK3 confirm inactive
Cn1sccc1=O	none (no result: MEKK2wt PB1 HTS, MEKK2mut PB1 HTS, MEKK3 PB1 HTS, DNA FID counter)
CN(C)CCCN(C(=O)c1ccc(S(=O)(=O)N2CCCC2)cc1)c1nc2ccc(Br)cc2s1	MEKK2wt PB1 HTS 181, MEKK2mut PB1 HTS 30 | MEKK2wt confirm 234 | MEKK2mut-MEK5 112 | MEKK3 confirm inactive
CC(=O)Nc1ccc(NC(=O)CSc2ncc(C(=O)Nc3ccccc3)c(=O)n2C)cc1	none (no result: MEKK2wt PB1 HTS, MEKK2mut PB1 HTS, MEKK3 PB1 HTS, DNA FID counter)
COc1cccc(C2C3=C(N=c4s/c(=C\c5ccc(O)cc5)c(=O)n42)c2ccccc2CC3)c1OC (configuration not stated)	none
CCn1c(CNc2nc(-c3ccccc3)cs2)nnc1SCC(=O)NCc1ccccc1	none
CCc1cccc2cc3c(N)c(C(=O)Nc4ccc(S(=O)(=O)N5CCCC5)cc4)sc3nc12	MEKK3 PB1 HTS 154 | MEKK2wt confirm inactive | MEKK2mut-MEK5 inactive | MEKK3 confirm inactive
Cc1cccc(N2CCN(C(=O)c3c(-c4ccccc4)noc3C)CC2)c1C	none
CC1CCCC(C)N1C(=O)COC(=O)/C=C/c1ccc(Br)o1 (configuration not stated)	none (no result: MEKK2wt PB1 HTS, MEKK2mut PB1 HTS, MEKK3 PB1 HTS, DNA FID counter)
O=C(O)/C=C/C(=O)N1CCN(c2cccc(Cl)c2)CC1	MEKK3 PB1 HTS 129.0 | MEKK2wt confirm inactive | MEKK2mut-MEK5 inactive | MEKK3 confirm inactive
O=C(N/N=C/c1ccc(Cl)cc1Cl)c1n[nH]c2c1CCCC2	MEKK3 PB1 HTS 128.0 | MEKK2wt confirm inactive | MEKK2mut-MEK5 inactive | MEKK3 confirm inactive
O=C(c1cc(COc2ccc(F)cc2F)on1)N1CCN(C2CCCC2)C(=O)C1	none
COC(=O)C(Cc1ccccc1)NC(=O)C12CC3CC(CC(C3)C1)C2 (configuration not stated)	MEKK3 PB1 HTS 134 | MEKK2wt confirm inactive | MEKK2mut-MEK5 inactive | MEKK3 confirm inactive
N#Cc1ccc(/C=C\c2nccc3c2[nH]c2ccccc23)cc1	dFosB activator inconclusive
CC1CCC(NC(=O)C(NC(=O)c2ccccc2)C(C)C)CC1 (configuration not stated)	none
CCCn1c(CNC(=O)Cc2ccccc2)nc2ccccc21	MEKK2wt PB1 HTS 38[inhibitor], MEKK3 PB1 HTS 32[inhibitor] | MEKK2wt confirm inactive | MEKK2mut-MEK5 inactive | MEKK3 confirm inactive
COc1ccc(C(=O)Nc2cccc(-c3ccc(N4CCOCC4)nn3)c2)cc1	none (no result: MEKK2wt PB1 HTS, MEKK2mut PB1 HTS, MEKK3 PB1 HTS, DNA FID counter)
O=C(CC(Cc1ccccc1)C(=O)O)Nc1cccc(C(F)(F)F)c1 (configuration not stated)	none
CCc1ccc2nc(N(CCCN(C)C)C(=O)c3ccc(S(=O)(=O)N(C)C4CCCCC4)cc3)sc2c1	MEKK2wt PB1 HTS 210, MEKK2mut PB1 HTS 51 | MEKK2wt confirm inactive | MEKK2mut-MEK5 inactive | MEKK3 confirm inactive
COc1ccc(Cn2nnnc2CN(Cc2cc3ccc(C)cc3[nH]c2=O)C2CCCC2)cc1	none
CC(=O)Nc1ccc(N=Cc2c(O)c3ccccc3oc2=O)cc1	none
C#CCOCCOCCOCCNc1nc(N2CCN(C(=O)[C@H]([C@@H](C)CC)n3cc(CCCN=C(N)N)nn3)CC2)nc(N2CCN(C(=O)[C@H]([C@@H](C)CC)n3cc(CCCN=C(N)N)nn3)CC2)n1	MEKK2wt PB1 HTS 164.0, DNA FID counter 42.9 (no result: dFosB activator) | MEKK2wt confirm inactive | MEKK2mut-MEK5 inactive | MEKK3 confirm inactive
O=C(NNC(=O)C1COc2ccccc2O1)c1ccccc1O (configuration not stated)	none (no result: MEKK2wt PB1 HTS, MEKK2mut PB1 HTS, MEKK3 PB1 HTS, DNA FID counter)
COCCn1c(=NC(=O)c2nc3ccccc3s2)sc2cc(S(C)(=O)=O)ccc21	none
COc1cc(/C=C2\SC(=S)N(Nc3ncc(C(F)(F)F)cc3Cl)C2=O)ccc1O	MEKK2wt PB1 HTS 62.0[inhibitor] | MEKK2wt confirm inactive | MEKK2mut-MEK5 inactive | MEKK3 confirm inactive
Cc1n[nH]c(C)c1Sc1ccccc1[N+](=O)[O-]	MEKK3 PB1 HTS 57[inhibitor] | MEKK2wt confirm inactive | MEKK2mut-MEK5 inactive | MEKK3 confirm inactive
CS(=O)(=O)c1ccccc1C(=O)Nc1ccc(-c2nc3ccccc3[nH]2)cc1	none
Cc1ccc(CNC(=O)C(=O)NCCC2=CCCCC2)cc1	MEKK3 PB1 HTS 72.0[inhibitor] | MEKK2wt confirm inactive | MEKK2mut-MEK5 inactive | MEKK3 confirm inactive
Cc1ccccc1OCC(=O)N/N=C/c1cccc(Oc2ccc([N+](=O)[O-])cc2[N+](=O)[O-])c1	MEKK3 PB1 HTS 132 | MEKK2wt confirm inactive | MEKK2mut-MEK5 inactive | MEKK3 confirm inactive
COc1ccc(-c2csc(N(CCCN(C)C)C(=O)c3ccc(Br)cc3)n2)cc1	MEKK2wt PB1 HTS 142 | MEKK2wt confirm inactive | MEKK2mut-MEK5 inactive | MEKK3 confirm inactive

Screening results (PubChem BioAssay)
